Experimental data from PubChem BioAssay AID1159580 (chemical genetic matrix, 2015).
The campaign covered roughly 5,500 compounds. About 2,000 (36%) were called active. About 18% were inconclusive and are not listed. Rule as the data show it: active = normalized growth mostly below about 0.91 (no sharp cut-off); inconclusive = no clear call, values can overlap the other calls; inactive = mostly above about 0.92. This is one part of the list.

Test: chemical genetic growth profiling, strain panel (AID 1159580);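 also: tested at 20 µM; growth read once vehicle control cultures reached saturation at 30 °C; 1 = growth at the plate median or of vehicle wells; lower values mean less growth of the strain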
Settings: S. cerevisiae deletion strains, growth OD

Measured: normalized growth

O=C(CC[N+](=O)[O-])OC[C@H]1O[C@@H](O)[C@H](OC(=O)CC[N+](=O)[O-])[C@@H](OC(=O)CC[N+](=O)[O-])[C@@H]1OC(=O)CC[N+](=O)[O-]
inactive: locus YBR021W, strain FUR4, stronger effect = lower value 1.04 | locus YBR229C, strain ROT2, stronger effect = lower value 1.02 | locus YCL029C, strain bik1, stronger effect = lower value 1.01 | locus YDL035C, strain GPR1, stronger effect = lower value 1.08 | locus YDL074C, strain BRE1, stronger effect = lower value 1.18 | locus YDL101C, strain DUN1, stronger effect = lower value 1.02 | locus YDL185W, strain tfp1, stronger effect = lower value 1.01 | locus YDL192W, strain arf1, stronger effect = lower value 1.03 | locus YDR101C, strain arx1, stronger effect = lower value 1.01 | locus YDR150W, strain NUM1, stronger effect = lower value 1.03 | locus YDR162C, strain NBP2, stronger effect = lower value 1.05 | locus YDR318W, strain mcm21, stronger effect = lower value 1.03 | locus YDR388W, stronger effect = lower value 0.999 | locus YDR502C, strain sam2, stronger effect = lower value 1.02 | locus YEL061C, strain CIN8, stronger effect = lower value 1.03 | locus YER110C, stronger effect = lower value 0.998 | locus YER155C, strain BEM2, stronger effect = lower value 1.01 | locus YER167W, strain BCK2, stronger effect = lower value 1.02 | locus YGL078C, strain dbp3, stronger effect = lower value 1 | locus YGL086W, strain mad1, stronger effect = lower value 1.01 | locus YGL248W, strain PDE1, stronger effect = lower value 1.05 | locus YGR135W, strain pre9, stronger effect = lower value 1.01 | locus YGR252W, strain gcn5, stronger effect = lower value 1.04 | locus YHR030C, strain SLT2, stronger effect = lower value 1.02 | locus YHR079C, strain IRE1 (second series), stronger effect = lower value 0.998 | locus YHR094C, strain hxt1, stronger effect = lower value 1.01 | locus YHR129C, strain ARP1, stronger effect = lower value 1.04 | locus YHR200W, strain rpn10, stronger effect = lower value 1.02 | locus YIL066C, strain RNR3, stronger effect = lower value 1.04 | locus YIL073C, strain SPO22, stronger effect = lower value 1.13 | locus YIL125W, strain kgd1, stronger effect = lower value 1 | locus YIR030C, strain dcg1, stronger effect = lower value 1.03 | locus YJL095W, strain BCK1, stronger effect = lower value 1.08 | locus YJL134W, strain LCB3, stronger effect = lower value 1.02 | locus YJL168C, strain set2, stronger effect = lower value 1.01 | locus YJL187C, strain SWE1 (second series), stronger effect = lower value 1.04 | locus YKL009W, strain mrt4, stronger effect = lower value 0.993 | locus YKL068W, stronger effect = lower value 1 | locus YKL085W, strain MDH1 (second series), stronger effect = lower value 1.01 | locus YKL085W, strain MDH1, stronger effect = lower value 1.01 | locus YKR001C, strain vps1, stronger effect = lower value 1.07 | locus YLR039C, strain RIC1, stronger effect = lower value 1.23 | locus YLR058C, strain SHM2, stronger effect = lower value 1.03 | locus YLR102C, strain apc9, stronger effect = lower value 0.991 | locus YLR268W, strain sec22, stronger effect = lower value 1.04 | locus YLR330W, strain CHS5, stronger effect = lower value 1.03 | locus YLR342W, strain FKS1 (second series), stronger effect = lower value 1.06 | locus YLR371W, strain rom2, stronger effect = lower value 1.02 | locus YLR418C, strain cdc73, stronger effect = lower value 1.15 | locus YML016C, strain PPZ1, stronger effect = lower value 1.02 | locus YML032C, strain rad52, stronger effect = lower value 0.999 | locus YML124C, strain tub3, stronger effect = lower value 1.02 | locus YMR078C, strain ctf18, stronger effect = lower value 1.01 | locus YMR223W, strain ubp8, stronger effect = lower value 1.02 | locus YMR307W, strain GAS1, stronger effect = lower value 1.24 | locus YNL067W, strain RPL9B, stronger effect = lower value 1.02 | locus YNL153C, strain GIM3, stronger effect = lower value 1.05 | locus YNL233W, strain BNI4, stronger effect = lower value 1.08 | locus YNL250W, strain rad50, stronger effect = lower value 0.995 | locus YNL271C, strain bni1, stronger effect = lower value 1.01 | locus YNL298W, strain CLA4, stronger effect = lower value 1.01 | locus YNL307C, strain MCK1, stronger effect = lower value 1.01 | locus YNR052C, strain pop2, stronger effect = lower value 1 | locus YOL012C, strain htz1 1.02 | locus YOL147C, strain pex11, stronger effect = lower value 0.996 | locus YOR061W, strain CKA2, stronger effect = lower value 1.02 | locus YOR069W, strain VPS5, stronger effect = lower value 1.02 | locus YOR136W, strain idh2, stronger effect = lower value 1.01 | locus YOR144C, strain elg1, stronger effect = lower value 1 | locus YOR184W, strain ser1, stronger effect = lower value 1.03 | locus YOR316C, strain cot1, stronger effect = lower value 0.992 | locus YPR119W, strain clb2, stronger effect = lower value 0.998 | locus YPR141C, strain kar3, stronger effect = lower value 1 | locus YPR163C, strain tif3, stronger effect = lower value 1.01 | locus YPR167C, strain met16, stronger effect = lower value 1.02 | strain wtn01, stronger effect = lower value 1.02
